ULK1 inh = human ULK1 kinase inhibition, primary screen | AlphaScreen Atg13 phosphorylation by ULK1, luminescence | O75385 | inhibition, % at 5.96 µM | 1.9% of 30,000 active; in the data active = inhibition above about 43%;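 note: 0% = median of compound wells and 100% = no enzyme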
ASK1 primary = human ASK1 kinase inhibition, primary screen; Q99683; AlphaScreen MKK6 phosphorylation by ASK1, luminescence; inhibition, % at 7.44 µM; 0.99% of 22,000 active; AID 1159602; in the data active = inhibition above about 35%;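 note: 0% = median of compound wells and 100% = no enzyme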
Starred values were filed as active, the others as inactive. A selection: hits, their analogues and other compounds. The true share with any hit is near 2.5%.

Nc1cc(-c2ccnc(Nc3ccc(N4CCOCC4)cc3)c2)nn1CCc1ccccc1 was read as ULK1 inh -16 and ASK1 primary 12.
For CC(C)n1cnc2c(Nc3ccc4c(c3)OCO4)nc(N3CCN(Cc4ccc5c(c4)OCO5)CC3)nc21 the results were ULK1 inh 24 and ASK1 primary 16.
N#Cc1ccccc1Nc1cc(NC(=O)Cc2ccc(F)cc2)ncc1C(F)(F)F was read as ULK1 inh -3 and ASK1 primary 14.
For CC(C)n1cnc2c(NC3CCN(Cc4ccccc4)CC3)nc(Nc3ccncn3)nc21 the results were ULK1 inh 15 and ASK1 primary 12.
Screening CN(c1ncccc1CNc1cc(Nc2ccc3c(c2)CC(=O)N3)ncc1C(F)(F)F)S(C)(=O)=O returned ULK1 inh 31 and ASK1 primary 12.
O=C1CCCN1CCCNc1nc(N2CCC(N3CCOCC3)CC2)nc2c1ncn2-c1ccsc1 was read as ULK1 inh 5 and ASK1 primary -8.
For CC(CNc1nccc(Nc2ccncn2)n1)c1cccs1 (stereo not given) the results were ULK1 inh 44* and ASK1 primary 10.
CC(C)N(CCNC(=O)c1cccc(NC2CCC(O)CC2)n1)C(C)C (stereo not given) was read as ULK1 inh 3 and ASK1 primary 8.
`NC(=O)c1ccccc1Nc1nc(Nc2ccc(F)cc2)ncc1Cl` gave ULK1 inh 85* and ASK1 primary -66.
For COc1ccc(-c2ncc(C)c(NC3CC3)n2)cn1 the results were ULK1 inh 8 and ASK1 primary -8.
CN(C)CCOc1cccc(CN(C)C(=O)Nc2ccc(-c3cn[nH]c3)cc2)c1 was read as ULK1 inh -3 and ASK1 primary -5.
`c1cn(-c2ccnc(Nc3ccc(N4CCOCC4)cc3)c2)cn1` gave ULK1 inh 4 and ASK1 primary -10.
For c1cn(-c2ccc(Nc3nc(NC4CC4)c4ncn(-c5ccsc5)c4n3)cc2)cn1 the results were ULK1 inh 53* and ASK1 primary 14.
Screening O=C(Nc1ccc(-c2cn[nH]c2)cc1)OCCc1ccccc1 returned ULK1 inh -10 and ASK1 primary 4.
`Cc1ccc(-c2ncn(-c3ccc(Nc4ncc5cccc(-c6nccs6)c5n4)cc3)n2)cn1` gave ULK1 inh 3 and ASK1 primary 20.
For Cn1c(Nc2nc(NCCOc3ccccc3)c3ncn(C4CCCCC4)c3n2)nc2ccccc21 the results were ULK1 inh 52* and ASK1 primary -1.
For C[C@H](Cc1ccc(O)c(O)c1)[C@@H](C)Cc1ccc(O)c(O)c1 the results were ULK1 inh 78*.
O=C(O)c1cc(O)ccc1O was read as ULK1 inh 4.
CC(C)N1CCN(c2ncn(-c3ccc(Nc4ncc5ccc(-c6cnn(C)c6)c(Cl)c5n4)cc3)n2)CC1 was read as ULK1 inh 91* and ASK1 primary -16.
Screening O=C1C2C3C=CC(C3)C2C(=O)N1CN(CN1C(=O)C2C3C=CC(C3)C2C1=O)C1CCCCC1 (stereo not given) returned ULK1 inh 14.
CC(C)n1cnc2c(Nc3ccc(Oc4ccccc4)cc3)nc(-c3cccc(N)c3)nc21 was read as ULK1 inh -15 and ASK1 primary 17.
`CC(=O)c1cccc(-c2nc(Nc3ccc(Oc4ccccc4)cc3)c3[nH]cnc3n2)c1` gave ULK1 inh -44 and ASK1 primary 13.
CNC(=O)c1ccccc1Nc1cc(Nc2ccc3[nH]cc(C4=CCNCC4)c3c2)ncc1C(F)(F)F was read as ULK1 inh -38 and ASK1 primary 28.
Screening COc1cc(Nc2ncnc3nc(Nc4ncccn4)[nH]c23)cc(OC)c1OC returned ULK1 inh 15 and ASK1 primary 4.
For O=C(NCc1ccccc1)c1cccc(NCCCN2CCCC2=O)c1 the results were ULK1 inh 54* and ASK1 primary -6.
Screening COc1ccc(CCNc2cc(-c3c(C)nn(C)c3C)nc(N)n2)cc1 returned ULK1 inh 6 and ASK1 primary -5.
FC(F)(F)c1ccc(Nc2nc(NCc3cccc(C(F)(F)F)c3)c3ncn(-c4ccsc4)c3n2)cc1 was read as ULK1 inh -14 and ASK1 primary -12.
For NC(=O)c1ccc(-c2nc(NCc3cccnc3)c3ncn(C4CCCCC4)c3n2)cc1 the results were ULK1 inh -6 and ASK1 primary -13.
Screening Cc1cnc(Nc2ccc(N3CCOCC3)cc2)nc1NCc1cccnc1 returned ULK1 inh 25 and ASK1 primary 17.
Cc1cc(NCc2cccc(C(F)(F)F)c2)nc(NCc2cccnc2)n1 was read as ULK1 inh 0 and ASK1 primary -11.
For OCC1CCCN1c1nc(Nc2ccc(N3CCOCC3)cc2)c2ncn(-c3ccsc3)c2n1 (stereo not given) the results were ULK1 inh 11 and ASK1 primary 16.
For Cc1ccc(S(=O)(=O)NC(=O)N2CCC(c3nc(-c4cnccn4)no3)CC2)cc1 the results were ULK1 inh -10.
For CNC(=O)c1ncccc1Nc1cc(Nc2ccc3c(c2)CC(=O)N3)ncc1C(F)(F)F the results were ULK1 inh 11 and ASK1 primary 23.
`COc1cccc(CCNC(=O)c2cn3cc(-c4ccnc(N)n4)ccc3n2)c1` gave ULK1 inh -7 and ASK1 primary -1.
Screening CCN(CC)C(=O)C1CCCN(c2nc(Nc3ccc(Oc4ccccc4)cc3)c3cc(OC)c(OC)cc3n2)C1 (stereo not given) returned ULK1 inh -12 and ASK1 primary -18.
Screening O=C(NC1CC1)c1ccc(-c2cccc(C(=O)NC3CC3)c2)cc1 returned ULK1 inh -2 and ASK1 primary 12.
`O=C1CCCN1CCCNc1nc(Nc2ncccn2)nc2nc[nH]c12` gave ULK1 inh 6 and ASK1 primary -18.
`Nn1cnnc1N/N=C/c1ccc(-c2cccc([N+](=O)[O-])c2)o1` gave ULK1 inh 45*.
O=C(Nc1ccc(N2CCOCC2)cc1)c1ccc2nc(Nc3ccc(N4CCOCC4)cc3)sc2c1 was read as ULK1 inh 2 and ASK1 primary 6.
Cc1cc(Nc2ccc(N3CCOCC3)cc2)nc(N2CCN(c3ccccn3)CC2)n1 was read as ULK1 inh 4 and ASK1 primary 46*.
CNC(=O)c1ccccc1Nc1cc(Nc2ccc(N3CCOCC3)cc2)ncc1C(F)(F)F was read as ULK1 inh 90* and ASK1 primary 1.
Screening Cc1ccc(-c2cnc(NCCc3ccccc3)nc2)cc1 returned ULK1 inh -15.
Screening N#Cc1cc(-c2ccnc(Nc3ccc(N4CCNCC4)cc3)n2)cc(N2CCOCC2)c1 returned ULK1 inh 93* and ASK1 primary 34.
c1ccc2c(Nc3nc(NCCN4CCOCC4)c4[nH]cnc4n3)nccc2c1 was read as ULK1 inh -2 and ASK1 primary 5.
NC(Cc1ccccc1)c1nc2ccc(-c3cccc4ncccc34)cc2[nH]1 (stereo not given) was read as ULK1 inh -20 and ASK1 primary -17.
Cn1cc(-c2ccc3cnc(Nc4ccc(-n5cnc(N6CCOCC6)n5)cc4)cc3c2)cn1 was read as ULK1 inh 74* and ASK1 primary 11.
`Oc1ccc(CCNc2nc(N3CCN(Cc4ccc5c(c4)OCO5)CC3)nc3c2ncn3C2CCCCC2)cc1` gave ULK1 inh 27 and ASK1 primary 35.
Screening Oc1c(I)cc(I)c2cccnc12 returned ULK1 inh 51*.
